# Assay outcomes: PubChem, National Center for Advancing Translational Sciences (NCATS)
# Only some compounds are listed: those with a hit (about 19% of all), similar ones and a draw of the others.
# TDP1 cell CPT = DT40-hTDP1 cell growth loss with CPT. Potency, µM (top dose mostly 46.2 µM), usual class: inhibitors. hit rate 12% among 420,000. chicken DT40 Tdp1-/-;hTDP1 cells + 20 nM CPT, ATP luminescence, 48 h. AID 686979; note: nearly all actives have a fitted effect of over 55% in size
#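 Chicken DT40 Tdp1-/- cells complemented with human TDP1, 400 cells/well, exposed to compounds plus 20 nM camptothecin for at least 48 h at 37 C; viability read as ATP content by CellTiter-Glo luminescence.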
# HT1080-NT tox = kills 2HG-producing HT-1080-NT fibrosarcoma cells | Potency, µM (titrated, usually from 46.1 µM), actives largely listed as cytotoxic | HT-1080-NT fibrosarcoma viability, CellTiter-Glo ATP luminescence, 48 h | hit rate 1.6% among 360,000;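 note: NT is the 2HG producing partner of a matched IDH1 knockdown line; nearly all actives have a fitted effect of over 55% in size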
#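 HT-1080-NT fibrosarcoma cells (2HG-overproducing), 750 cells/well in RPMI with 5% FBS, dosed after 2 h and incubated 48 h at 37C. CellTiter-Glo luminescence normalized to DMSO and no-cell wells; concentration-response curves fitted and classed.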
# DT40 TDP1 no CPT = qHTS for Inhibitors of human tyrosyl-DNA phosphodiesterase 1 (TDP1): qHTS in cells in absence of CPT; Potency, µM (series often up to 46.2 µM), actives largely listed as inhibitors; hit rate 15% among 420,000; DT40 Tdp1-/- hTDP1 cells, no CPT, ATP luminescence, 48 h; note: nearly all actives have a fitted effect of over 55% in size
#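 Growth of hTDP1-complemented DT40 Tdp1-knockout cells is measured by ATP luminescence after at least 48 hr compound exposure at 37 °C, with DMSO substituting for the 20 nM CPT used in the parallel screen.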
# HT1080 IDH1KD tx = HT-1080 IDH1 knockdown cell toxicity (counter line); Potency, µM (top dose mostly 46.1 µM), actives largely listed as cytotoxic; hit rate 2% among 360,000; HT-1080 IDH1 knockdown viability, ATP luminescence, 48 h
#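 Viability of IDH1-knockdown HT-1080 fibrosarcoma cells was assessed by CellTiter-Glo after 48 h at 37 °C with titrated compound; concentration-effect curves were classified by fit quality and response size.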
# IL-1B inflam inh = blocks inflammasome-driven IL-1 beta release | hit rate 4.7% among 360,000 | THP-1 LPS/ATP IL-1B secretion, AlphaLISA, 16 h; hits give low values | activity change, % at 57.5 µM | AID 743279; in the data active = activity change below about -50%; inconclusive = mostly about -30% to -49%
#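 THP-1 cells pretreated 1 hr with compounds (up to 57.5 uM final), then stimulated with LPS (250 ng/mL final) plus ATP (1.25 mM final); secreted IL-1B measured by AlphaLISA after 16 hr, decreased signal indicating inhibition.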
# Numbers stand for hits; - = inactive; ? = inconclusive; . = not tested or not shown; ! = not confirmed by another sample. Unless noted, calls come from the whole dose curve; as a rule, active = well fitted curve in the direction sought with a large enough effect; inconclusive = small, poorly fitted or top-dose-only effect, or another doubt; inactive = no such curve, though single readings can be large; an effect the other way counts as inactive or inconclusive.
SMILES,TDP1 cell CPT,HT1080-NT tox,DT40 TDP1 no CPT,HT1080 IDH1KD tx,IL-1B inflam inh
CC(=O)Nc1ccc(NC(=O)C2(C)Cc3c(-c4ccccc4)ccnc3O2)cc1 (centres undefined),?,?,-,-,-
CCCCN(C)c1ncnc2c1cnn2-c1cccc(Cl)c1,23µM,.,16µM,.,.
O=C(Cn1cnc2onc(-c3ccc(F)cc3)c2c1=O)Nc1ccc(F)c(Cl)c1,9.2µM,.,?,.,.
Cc1ccccc1Cn1c(=O)n(CCCCC(=O)NCCc2ccccc2)c(=O)c2ccccc21,-,.,?,.,.
CC1(C(=O)NCc2cccc3ccccc23)CCN1CCc1ccccc1 (centres undefined),?,?,18.4µM,?,-
COc1ncnc2c1ncn2CCCN(C)Cc1ccco1,-,-,-,-,-
CCSCCc1nnc(NC(=O)Nc2cccc(C(F)(F)F)c2)s1,4.1µM,?,2.3µM,?,-69
Cc1ccc(SCCNC(=O)c2ccc(C)c(S(=O)(=O)Nc3cccc(C)c3)c2)cc1,?,?,-,?,-57
CC(=O)C(=Cc1cn(-c2ccccc2)nc1-c1ccccc1)C(C)=O,23µM,-,?,-,-
CCOC(=O)C1CCCCN1C(=O)/C(=C/c1ccc(OC)cc1)c1ccc(OC)c(OC)c1 (centres undefined),18µM,-,?,-,-
O=C(O)c1ccc(NC(CSCc2cccc(F)c2)C(=O)O)c([N+](=O)[O-])c1 (centres undefined),-,-,-,-,-
O=C(CN1CCN(c2cccc(Cl)c2)CC1)NCc1ccccc1,-,-,?,-,-
CN(C)CCCN(C(=O)c1cc(Cl)sc1Cl)c1nc2cc3c(cc2s1)OCO3,-,?,-,?,?
COc1ccc(S(=O)(=O)NCc2ccc(F)cc2)cc1OC,-,-,-,-,-
CC1CCCCC12NC(=O)N(CC(=O)N1CCN(c3ncccn3)CC1)C2=O (centres undefined),-,-,?,-,-
Cn1c(C(=O)Nc2ccc(OC(F)(F)F)cc2)cc2c(=O)n3ccccc3nc21,-,.,?,.,.
COc1cc2nc(N3CCCN(C)CC3)nc(NC3CCN(C)CC3)c2cc1OC,13µM,-,18µM,-,.
Cc1ccc(S(=O)(=O)C2C(=O)N(C)C3(C)CC2c2ccccc2O3)cc1 (centres undefined),-,?,16.4µM,-,-
COc1ccccc1CNc1cc(-c2cccnc2)ncn1,?,.,-,.,.
CCOC(=O)c1cc(-c2ccc(OC)cc2)n(CCC(=O)NCCN2CCC(C)CC2)c1C,?,-,?,-,?
O=C(N/N=C/c1ccc2c(c1)OCO2)c1cccc2ccccc12,2.1µM,?,3.3µM,?,-
Cc1ccc(-c2nc3c4ccccc4ccn3c2Cc2ccsc2)cc1,16µM,-,?,-,-
Cc1ccc(OCC(=O)Nc2ccc3nc(SCC(=O)N4CCc5ccccc54)sc3c2)cc1,-,.,-,.,.
O=C(NC(=O)N1CCN(c2ccc([N+](=O)[O-])cn2)CC1)c1c(Cl)cccc1Cl,9.2µM,-,?,-,.
Cc1ccccc1OCC(=O)N(Cc1nnc(-c2ccc(Cl)cc2)o1)C(C)C,?,-,14.6µM,-,-
SMILES,TDP1 cell CPT,HT1080-NT tox,DT40 TDP1 no CPT,HT1080 IDH1KD tx,IL-1B inflam inh
Cc1ccc(CN2CCCn3nc(C(=O)NCc4cc(C)ccc4C)cc3C2=O)cc1,15µM,.,16µM,.,.
Cc1cc(C)c(NC(=O)CNC(=O)c2cc(C3CC3)nc3c2cnn3C(C)C)c(C)c1,?,-,18µM,-,-
O=C(Nc1cccc(C(F)(F)F)c1)c1cccnn1,-,-,-,-,-
CC1CCCC(C)N1C(=O)COC(=O)CSc1ccc(C(N)=O)cc1[N+](=O)[O-] (centres undefined),-,-,-,-,-
N#CCCN1CCN(S(=O)(=O)c2ccc(C3CCCCC3)cc2)CC1,13µM,-,-,-,-
Cc1ccc(C=Nc2ccc(N(C)C)cc2)o1,5.2µM,-,2.1µM,?,-
